Screening data: PubChem, National Center for Advancing Translational Sciences (NCATS)
SARS PLP yeast – inhibitors of SARS-CoV papain-like protease in yeast; 330,000 tested, 0.19% active; S. cerevisiae expressing SARS-CoV PLpro, growth rescue; Potency, µM (top dose mostly 32.9 µM), for the others: at the highest dose activity, positive = growth rescue, usual class: activators; calls by dose curve; also: 0% is about no effect; nearly all actives have a fitted effect of over 55% in size
NS1 function inh – blocks influenza NS1 protein function. Potency, µM (doses to about 46.1 µM), for inactives: at the top dose activity, positive = more growth. 270,000 tested, 0.4% active. AID 2326; calls by dose curve; also: actives are rising curves; nearly all actives have a fitted effect of over 50% in size
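A cell-based growth assay was used: compounds that relieve NS1-induced slow growth of budding yeast raise OD600. Assay medium was yeast nitrogen base with ammonium sulphate and -URA supplement, pH 6.0, with 2% galactose.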
HCV inhibitor – inhibitors of hepatitis C virus infection | Potency, µM (doses to about 41.8 µM), without a hit: at the top dose activity change, negative = inhibition, hits mostly inhibitors | Huh7.5.1 HCVcc-Cre infection, luciferase reporter, 44 h | 340,000 tested, 3.4% active | AID 651820; also: % is scaled to controls: 0 for no effect and ±100 for the full control effect
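Infectious HCVcc-Cre (~0.5 moi) was added to cells just after compound, with cells seeded 4 h earlier at 1,000 per well. Luciferase activity after 44 h culture reported infection; substrate was incubated 15 min at room temperature before reading.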
Pf growth 96h – inhibits malaria parasite growth, 96 h; P. falciparum luciferase reporter growth, 96 h; Potency, µM (highest dose often 28.7 µM), for the others: at the top dose activity change, negative = inhibition, actives largely listed as inhibitors; 320,000 tested, 6.9% active; AID 504834; also: % is scaled to controls: 0 for no effect and ±100 for the full control effect
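Compounds incubated with erythrocytes infected by luciferase-expressing P. falciparum (2% hematocrit, 0.05% parasitemia final) for 96 hours, 37 C in 5% CO2. Growth inhibition scored as decreased luciferase luminescence.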
Pf growth 48h – P. falciparum growth inhibition at 48 hours (one generation) | Potency, µM (doses to about 28.7 µM), without a hit: at the highest dose activity change, negative = inhibition, most hits filed as inhibitors | P. falciparum luciferase growth in erythrocytes, 48 h | 310,000 tested, 5.9% active | AID 504832; also: % is scaled to controls: 0 for no effect and ±100 for the full control effect
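Erythrocytes infected with P. falciparum carrying an integrated firefly luciferase reporter (2% hematocrit, 0.1% parasitemia final) were exposed to compounds in RPMI 1640 with 0.5% Albumax at 37 C, 5% CO2. Growth inhibition was scored as reduced luminescence.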
AMA1-RON2 inh – AMA1-RON2 (P. falciparum) interaction inhibition. AlphaScreen AMA1-biotinylated RON2 peptide binding. Potency, µM (top dose mostly 58.2 µM), for inactives: at the top dose activity change, negative = inhibition, actives largely listed as inhibitors. 360,000 tested, 0.2% active. AID 720542;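 also: 0% = vehicle wells and -100% = peptide control; nearly all actives have a fitted effect of over 45% in size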
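AMA1 (3D7) with his tag at 25 nM final met compounds first, then biotinylated RON2 peptide at 25 nM; detection used donor plus acceptor beads, 10 µg/mL apiece, read by AlphaScreen after 30 min at room temperature.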
Active calls of the source: *; ? = inconclusive; / = no result shown; [ ] = dose if it differs, or a comment. The list is not random: actives were taken first. Their share in the collection is about 12%. Unless noted, calls follow the shape of the dose curve; as a rule, active = well fitted curve in the direction sought with a large enough effect; inconclusive = small, poorly fitted or top-dose-only effect, or another doubt; inactive = no such curve, though single readings can be large; an effect the other way counts as inactive or inconclusive. Potency is read from the fitted curve at half-maximal effect.

SMILES	SARS PLP yeast	NS1 function inh	HCV inhibitor	Pf growth 96h	Pf growth 48h	AMA1-RON2 inh
COCCNC(=O)Cn1cc(/C=N/NC(=O)c2ccc(Oc3ccc(O)cc3)cc2)c2ccccc21	0%	/	-20%	2%	-5%	-28%
CCc1cccc2sc(N3CCN(C(=O)c4ccc([N+](=O)[O-])o4)CC3)nc12	6%	/	?	0.52µM*	0.66µM*	?
COc1ccc(CCNC(=O)c2cc3c(=O)n4ccccc4nc3n(CC3CCCO3)c2=N)cc1OC (configuration not stated)	-2%	-2%	8.9µM*	?	?	-7%
Cc1ccc(C)c(C(=O)OCC(=O)Nc2cccc(S(=O)(=O)N3CCCCC3)c2)c1	3%	/	10µM*	10µM*	10µM*	9%
COc1ccc(-c2nnc(SCC(=O)Nc3ccc(C)cc3)n2C)cc1	?	-6%	-14%	5.2µM*	-12%	-1%
O=C(NCCCN1CCC(Cc2ccccc2)CC1)c1ccc2nc(N3CCOCC3)sc2c1	0%	-3%	10µM*	?	10µM*	5%
NC(=O)C1CCN(C(=O)c2ccc3c(=O)n(Cc4ccco4)c(SCc4ccc([N+](=O)[O-])cc4)nc3c2)CC1	7%	27%	2%	?	12µM*	0%
N#Cc1ccc(C23CC4(C2)[C@H](CN(Cc2cccnc2)[C@@H]4c2ccccc2)C3c2ccccc2)cc1 (some centres not stated)	-11%	0%	?	3.7µM*	4.1µM*	-3%
CCOc1ccc(-c2nnc(-c3ccccc3)o2)cc1	27%	-3%	-7%	2.1µM*	50%	12%
COc1ccc([N+](=O)[O-])cc1NC1CCCCC1	-25%	-25%	11µM*	93%	?	17%
O=C1N(Cc2cccnc2)C[C@@H]2C[C@@H](c3cccc(Oc4ccccc4)c3)N3CCC[C@@]123	-5%	10%	-29%	?	?	3%
Cc1cccc(-n2ncc3c2CCCC3NC(=O)C2=CC(=O)CC(C)(C)O2)c1C (configuration not stated)	-8%	4%	7.1µM*	-29%	-30%	16%
Cc1ccsc1C(=O)NC(C)c1ccccc1 (configuration not stated)	-2%	-5%	-3%	-24%	24%	3%
Cc1ccc(C(O)CN2C3=NCCCN3c3ccccc32)cc1 (configuration not stated)	20%	3%	?	4.1µM*	?	3%
CC(C)(C)c1cc(C#N)cc(Br)c1OP(=O)(Oc1c(Br)cc(C#N)cc1C(C)(C)C)c1ccccc1	/	-6%	/	/	/	/
COc1ccc(N2C(C(C)=O)=NN(c3ccccc3)C2c2cccs2)cc1 (configuration not stated)	?	-7%	/	12µM*	/	/
CCOc1ccc(S(=O)(=O)N2CCCCC2)cc1NC(=O)Cc1ccc(OC)cc1	/	/	/	/	/	-7%
O=C(c1ccccc1)c1ccc(C(=O)N2CCN(c3ccccc3O)CC2)cc1	/	/	/	/	/	-1%
CC(NC(=O)C1CCC(C(C)(C)C)CC1)C(c1ccccc1)N1CCOCC1 (configuration not stated)	0%	/	19%	10µM*	?	35%
O=C(Nc1ccc(F)cc1)/C(=C1/CCCCCN1)[N+](=O)[O-]	-1%	1%	4%	0%	5%	-12%
CCN(CC)S(=O)(=O)c1cccc(-c2nnc(SCC(N)=O)n2C)c1	-1%	/	3%	?	-3%	7%
COCOCCn1cc(CN2CCS(=O)(=O)N(Cc3ccc(-c4ccc(F)nc4)cc3)C(CC(C)C)C2=O)nn1 (configuration not stated)	/	/	/	/	/	-9%
CNCc1ccccc1OCc1ccc(F)cc1	0%	2%	7%	18%	-6%	-2%
O=C(NCC(c1ccco1)N1CCCC1)c1ccc(Cl)c(S(=O)(=O)N2CCc3ccccc32)c1 (configuration not stated)	9%	/	4.5µM*	?	5.9µM*	20%[11.6 µM]
Cc1ccc(C)c(Cn2nc(-c3ccccc3)ccc2=O)c1	-2%	-9%	32µM*	5%	-17%	5%
SMILES	SARS PLP yeast	NS1 function inh	HCV inhibitor	Pf growth 96h	Pf growth 48h	AMA1-RON2 inh
O=C1[C@H]2[C@@H](c3ccc(F)cc3)N3C(=O)N(c4cccc(Cl)c4)C(=O)[C@@]3(Cc3ccccc3)[C@H]2C(=O)N1C1CCCCC1	3%	/	-21%	12µM*	2.6µM*	1%
Cc1ccccc1-n1c(SCC(=O)NCC2CCCO2)nc2c([nH]c3ccccc32)c1=O (configuration not stated)	-3%	-7%	-13%	-22%	?	-11%
C[C@@H](NC(=O)c1nc[nH]c1C(=O)N(C)Cc1ccccc1)c1ccccc1	-2%	/	12%	15%	-13%	26%
O=C(N/N=C/c1cccnc1)c1ccccc1OCc1ccc(Br)cc1	-1%	/	?	3%	9.3µM*	-7%
Cc1cc(=O)[nH]c(SCc2ccc(Cl)cc2Cl)n1	0%	-6%	6%	-25%	0%	-2%
Cc1ccc(C(=O)N(CC(=O)NC2CCCC2)c2ccc3c(c2)OCCO3)s1	8%	/	?	13µM*	-15%	-3%
COc1cc(/C=C(/C#N)c2nc3ccccc3[nH]2)ccc1OCC(=O)Nc1ccccc1C	-11%	-8%	-12%	1.5µM*	?	1%
O=C(CC1(O)C(=O)Nc2ccccc21)c1ccccc1O (configuration not stated)	0%	-5%	10%	?	4%	1%
O=C(Cn1c2ccccc2c(=O)c2ccccc21)Nc1cccc(F)c1	-23%	0%	-13%	?	15µM*	13%
O=C(NCCCn1ccnc1)c1ccccc1Cl	12%	1%	16%	35%	-5%	-1%
Cc1ccc(C(=O)Nc2nc(-c3ccccn3)cs2)s1	-26%	/	?	?	0.41µM*	-62%
O=C(Nc1nc(-c2ccc(Cl)cc2Cl)cs1)c1ccc(OCC2CCCO2)cc1 (configuration not stated)	1%	11%	8.9µM*	?	-21%	-4%
Cc1cc(CNC(=O)CC2C(=O)NCCN2Cc2ccc(-c3ccccc3)cc2)nn1C (configuration not stated)	9%	-2%	-19%	9.3µM*	-13%	18%
O=C(NCC1CCCO1)c1cc2cc(Cl)ccc2[nH]1 (configuration not stated)	-13%	3%	-8%	1%	13%	-1%
CCOC(=O)c1c(NC(=O)C2CCCN(S(=O)(=O)c3ccccc3)C2)sc2c1CCCC2 (configuration not stated)	7%	10%	5.6µM*	?	?	0%
CSc1nnc2n(C3CCCCC3)c(=O)c3c4c(sc3n12)CCCC4	0%	1%	14%	-7%	3%	/
O=C(Nc1ccc(N2CCN(C(=O)c3ccccc3)CC2)cc1)c1ccc(Br)o1	-12%	?	?	37%	?	7%
COc1ccc(NC(=O)COC(=O)C2CC2)cc1S(=O)(=O)N1CCCCC1	5%	/	-28%	?	13µM*	4%
CCCCCC(=O)Nc1cccc(C2=NOC3(C2)C[C@@H](C(N)=O)N(C(=O)c2ccc(Cl)cc2)C3)c1 (some centres not stated)	0%	-4%	5%[8.37 µM]	?	?	5%
C=C(C)COc1ccc(-c2[nH]ncc2-c2ccccc2)c(O)c1	-20%	-148%	-22%	?	10µM*	-1%
